The values that follow come from PubChem BioAssay.

Active and inactive are the calls of the source.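 How the source made its calls: active means compounds whose cell count with miR-34 switched on is under 0.7 times the count with it off; inactive means the rest.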

This test in a line: sensitizers of A549 cells to miR-34 induction, primary screen, imaging, A549 dox-inducible miR-34, nuclei and caspase counts (AID 1347080). Further: test concentration not given here. Conditions: A549 miR-34 inducible, Hoechst nuclei count, 48 h.
Setting [1] is: stronger effect = lower value, cell number ratio, induced over uninduced.
Where [2] appears, read: measured here: relative caspase fold change +Dox/-Dox.
The mark [3] stands for this setting: measured here: total cells with miR-34 induction, stronger effect = lower value.
[4] abbreviates: measured here: total cells without miR-34 induction.

For the compound `CCCCC/C=C\C/C=C\C/C=C\C/C=C\CCC(C)C(=O)NCCF` (stereo unspecified), the fold change is, setting by setting: under setting [1], 1.05 (inactive); under setting [2], 1.21. Also, the cell count is, setting by setting: under setting [3], 5220; under setting [4], 4990.
`Cn1c2cccc(=O)c-2nc2ccccc21`: the fold change was 1.03 (inactive) under setting [1] and 0.698 under setting [2]. The cell count under setting [3] is 3390 and the cell count under setting [4] came to 3310.
The like results for `CCCCCCCCCC(=O)OC[C@H](COP(=O)([O-])OCC[N+](C)(C)C)OC(=O)CCCCCCCCC` were, in that order, 0.907 (inactive), 0.797, 5320 and 5860.
The like results for `CN=C(NS(=O)(=O)c1ccc(Cl)cc1)N1CC(c2ccccc2)C(c2ccc(Cl)cc2)=N1` (stereo unspecified) were, in that order, 0.741 (inactive), 0.564, 4700 and 6340.
Turning to `CCCCC/C=C\C/C=C\C/C=C\C/C=C\CCCC(=O)NCCCl`, the fold change runs as follows: under setting [1], 1.01 (inactive); under setting [2], 1.15. Moreover, the cell count by setting is: under setting [3], 6340; under setting [4], 6270.
On to `C=C1[C@@H](O)[C@@H]2O[C@@]3(CCC2O[C@@H]1[C@@H](O)C[C@H](C)C1O[C@@]2(CCCCO2)CC[C@H]1C)CC[C@H](/C=C/[C@@H](C)[C@@H]1CC(C)=C[C@@]2(O[C@H](C[C@@](C)(O)C(=O)O)CC[C@H]2O)O1)O3` (stereo partly specified), for which the fold change is, setting by setting: under setting [1], 0.897 (inactive); under setting [2], 0.814. For the same compound, the cell count under setting [3] stood at 423 and the cell count under setting [4] was 472.
The like results for `CCCCCCCC/C=C\CCCCCCCC(=O)Nc1ccccc1` were, in that order, 1.04 (inactive), 0.81, 6190 and 5950.
The like results for `CCCCC/C=C\C/C=C\C/C=C\C/C=C\CCCC(=O)N[C@H](C)COP(=O)(O)O` were, in that order, 1.03 (inactive), 0.754, 5610 and 5460.
For the compound `CCCCC/C=C\C/C=C\C/C=C\C/C=C\CCCC(=O)NC1CC1`, the fold change is, setting by setting: under setting [1], 1.01 (inactive); under setting [2], 0.962. Also, the cell count under setting [3] is 5860 and the cell count under setting [4] was 5800.
Take `O=NN(O)N1CCC[C@H]1C(=O)O`: the fold change is 0.944 (inactive) under setting [1] and 1.07 under setting [2]. In addition, the cell count reads like this: under setting [3], 5740; under setting [4], 6080.
The like results for `CCCCC/C=C\C/C=C\C/C=C\C/C=C\CCCC(=O)Nc1cccc([N+](=O)[O-])c1` were, in that order, 0.95 (inactive), 0.782, 5310 and 5590.
`CCCC[C@@H](C)[C@@H](OC(=O)C[C@@H](CC(=O)O)C(=O)O)[C@H](C[C@@H](C)C[C@H](O)CCCC[C@@H](O)C[C@H](O)[C@H](C)N)OC(=O)C[C@H](CC(=O)O)C(=O)O`: the fold change was 0.911 (inactive) (stronger effect = lower value) and 1.82 under setting [2]. Further, the cell count was found to be 5520 under setting [3] and 6060 under setting [4].
Take `CCCCC/C=C\C/C=C\C/C=C\C/C=C\CCCC(=O)NC[C@@H](C)O`: the fold change is, setting by setting: under setting [1], 0.961 (inactive); under setting [2], 0.786. Also, the cell count under setting [3] amounted to 5790 and the cell count under setting [4] was found to be 6030.
As for `c1cc(N2CCNCC2)c2cc[nH]c2c1`, the fold change reads like this: under setting [1], 0.865 (inactive); under setting [2], 1.51. Besides, the cell count turned out to be 4820 under setting [3] and 5570 under setting [4].
Take `CC1OC(O[C@H]2C[C@@H](O)[C@]3(CO)[C@H]4[C@H](O)C[C@]5(C)[C@@H](C6=CC(=O)OC6)CC[C@]5(O)[C@@H]4CC[C@]3(O)C2)C(O)C(O)C1O` (stereo partly specified): the fold change is 0.802 (inactive) (stronger effect = lower value) and 1.17 under setting [2]. For the same compound, the cell count reads like this: under setting [3], 286; under setting [4], 356.
Consider `CCCCC/C=C\C/C=C\C/C=C\C/C=C\CCCCOC(CO)CO`, for which the fold change runs as follows: under setting [1], 0.983 (inactive); under setting [2], 0.95. For the same compound, the cell count is, setting by setting: under setting [3], 5720; under setting [4], 5810.
With `CCCCC/C=C\C/C=C\C/C=C\C/C=C\CCCC(=O)Nc1ccc2c(C)cc(=O)oc2c1`, the fold change runs as follows: under setting [1], 0.937 (inactive); under setting [2], 0.94. Also, the cell count runs as follows: under setting [3], 5170; under setting [4], 5510.
On to `CCCCC/C=C\C/C=C\C/C=C\C/C=C\CCCC(=O)NCCS(=O)(=O)O`, for which the fold change reads like this: under setting [1], 0.96 (inactive); under setting [2], 1.07. The cell count runs as follows: under setting [3], 5500; under setting [4], 5730.
The like results for `CCCCC/C=C\C/C=C\C/C=C\C/C=C\CCCC(=O)Nc1cccc(O)c1` were, in that order, 0.942 (inactive), 0.281, 5390 and 5720.
The like results for `c1cc(N2CCNCC2)c2cnccc2c1` were, in that order, 0.965 (inactive), 0.639, 5540 and 5740.
The like results for `O=C(NCCN1CCC2(CC1)C(=O)NCN2c1ccccc1)c1ccc2ccccc2c1` were, in that order, 0.966 (inactive), 1.81, 5740 and 5940.
Take `COC(=O)[C@@]1(O)CC2OC1(C)n1c3ccccc3c3c4c(c5c6ccccc6n2c5c31)C(=O)NC4` (stereo partly specified): the fold change by setting is: (stronger effect = lower value) 0.903 (inactive); under setting [2], 1.29. Further, the cell count was 2180 under setting [3] and 2410 under setting [4].
For `CCCCC/C=C\C/C=C\C/C=C\C/C=C\CCCC(=O)Nc1ccc(O)cc1C`, the fold change is, setting by setting: under setting [1], 1.03 (inactive); under setting [2], 0.979. Further, the cell count runs as follows: under setting [3], 6030; under setting [4], 5870.
As for `CCCCC/C=C\C/C=C\C/C=C\C/C=C\CCCC(=O)NCC(O)CC(=O)O` (stereo unspecified), the fold change under setting [1] was 1.07 (inactive) and the fold change under setting [2] was found to be 1.27. The cell count is, setting by setting: under setting [3], 5440; under setting [4], 5070.
On to `C=C(C)[C@@H]1CCC(C)=C[C@H]1c1c(OC)cc(CCCCC)cc1OC`, for which the fold change under setting [1] is 0.935 (inactive) and the fold change under setting [2] was 1.03. Moreover, the cell count runs as follows: under setting [3], 5760; under setting [4], 6160.
The like results for `CCCCC/C=C\C/C=C\C/C=C\C/C=C\CCCC(=O)NC[C@H](C)O` were, in that order, 0.983 (inactive), 1.04, 6010 and 6110.
`CCCCCC(=O)N[C@H]1CCOC1=O`: the fold change runs as follows: under setting [1], 0.883 (inactive); under setting [2], 0.721. The cell count stood at 5400 under setting [3] and 6120 under setting [4].
The like results for `OOCCC/C=C/c1ccccc1` were, in that order, 0.959 (inactive), 0.789, 5730 and 5970.
Turning to `CNCCCCCCN(C)N(O)N=O`, the fold change is, setting by setting: under setting [1], 0.998 (inactive); under setting [2], 0.973. Moreover, the cell count is, setting by setting: under setting [3], 6040; under setting [4], 6050.
